# Data published in paper PMC11062922 (Nature Chemical Biology, 2023).
# Where two headings read alike, the source gives them in different places.
# Assays:
# Parameters in all cases: species or system human, MV4-11 + K-562 + COLO205 + SK-N-BE2 + OVCAR-8
# NQO1 = conditions: read-out: apparent Kd; compound concentrations: 100 nM and 1000 nM (sheet 'Samples'), CATDS: 1; n = 1
# MAPK14 = conditions: read-out: apparent Kd; compound concentrations:100 nM and 1000 nM (sheet 'Samples'); n = 1
# MAPKAPK2 = conditions: read-out: apparent Kd; compound concentrations:100 nM and 1000 nM (sheet 'Samples'); n = 1
# NQO2 = conditions: read-out: apparent Kd; compound concentrations:100 nM and 1000 nM (sheet 'Samples'); n = 1
# PHKG2 = conditions: read-out: apparent Kd; compound concentrations:100 nM and 1000 nM (sheet 'Samples'); n = 1
# PIM2 = conditions: read-out: apparent Kd; compound concentrations:100 nM and 1000 nM (sheet 'Samples'); n = 1
# PIM3 = conditions: read-out: apparent Kd, n = 1
# PKN3 = conditions: read-out: apparent Kd; compound concentrations:100 nM and 1000 nM (sheet 'Samples'); n = 1
# RIPK2 = conditions: read-out: apparent Kd; compound concentrations:100 nM and 1000 nM (sheet 'Samples'); n = 1
# MDN1 = conditions: read-out: apparent Kd; compound concentrations: 100 nM and 1000 nM (sheet 'Samples'), CATDS: 0.24349694063925101; n = 1
# PIK3C3 = conditions: read-out: apparent Kd; compound concentrations: 100 nM and 1000 nM (sheet 'Samples'), CATDS: 0.27915457125427801; n = 1
# RIOK2 = conditions: read-out: apparent Kd; compound concentrations: 100 nM and 1000 nM (sheet 'Samples'), CATDS: 0.23086501182720201; n = 1
# TGFBR1 = conditions: read-out: apparent Kd; compound concentrations: 100 nM and 1000 nM (sheet 'Samples'), CATDS: 0.25129467412206702; n = 1
# MTHFD1 = conditions: read-out: apparent Kd; compound concentrations: 100 nM and 1000 nM (sheet 'Samples'), CATDS: 0.41943372694081998; n = 1
# TNK1 = conditions: read-out: apparent Kd; compound concentrations: 100 nM and 1000 nM (sheet 'Samples'), CATDS: 0.618875790720404; n = 1
# PDGFRB = conditions: read-out: apparent Kd; compound concentrations: 100 nM and 1000 nM (sheet 'Samples'), CATDS: 1; n = 1
# TESK2 = conditions: read-out: apparent Kd; compound concentrations: 100 nM and 1000 nM (sheet 'Samples'), CATDS: 0.45795860987145298; n = 1
# PKN2 = conditions: read-out: apparent Kd; compound concentrations:100 nM and 1000 nM (sheet 'Samples'); n = 1
# PRKCI = conditions: read-out: apparent Kd; compound concentrations:100 nM and 1000 nM (sheet 'Samples'); n = 1
# ROCK2 = conditions: read-out: apparent Kd; compound concentrations:100 nM and 1000 nM (sheet 'Samples'); n = 1
# PIK3CD = conditions: read-out: apparent Kd, n = 1
# PIK3CA = conditions: read-out: apparent Kd, compound concentrations: 100 nM and 1000 nM (sheet 'Samples'), n = 1
# PRKD1 = conditions: read-out: apparent Kd; compound concentrations:100 nM and 1000 nM (sheet 'Samples'); n = 1
# PRKD2 = conditions: read-out: apparent Kd; compound concentrations:100 nM and 1000 nM (sheet 'Samples'); n = 1
# PRKD3 = conditions: read-out: apparent Kd; compound concentrations:100 nM and 1000 nM (sheet 'Samples'); n = 1
# PI4KA = conditions: read-out: apparent Kd; compound concentrations: 100 nM and 1000 nM (sheet 'Samples'), CATDS: 0.112986099678868; n = 1
# PIK3CB = conditions: read-out: apparent Kd, n = 1
# PIK3CG = conditions: read-out: apparent Kd; compound concentrations: 100 nM and 1000 nM (sheet 'Samples'), CATDS: 0.14675867951409499; n = 1
# PRKDC = conditions: read-out: apparent Kd; compound concentrations: 100 nM and 1000 nM (sheet 'Samples'), CATDS: 0.12241161716625901; n = 1
# PKM = conditions: read-out: apparent Kd; compound concentrations: 100 nM and 1000 nM (sheet 'Samples'), CATDS: 1; n = 1
# PDXK = conditions: read-out: apparent Kd; compound concentrations: 100 nM and 1000 nM (sheet 'Samples'), CATDS: 1; n = 1
# PI4KB = conditions: read-out: apparent Kd; compound concentrations: 100 nM and 1000 nM (sheet 'Samples'), CATDS: 0.55367516713285103; n = 1
# TGFBR2 = conditions: read-out: apparent Kd; compound concentrations: 100 nM and 1000 nM (sheet 'Samples'), CATDS: 0.45581202141121302; n = 1
# [1] = compound concentrations:100 nM and 1000 nM (sheet 'Samples')
compound,measurement,setting,value
c1cc(-c2cnn3nc(N4CCOCC4)ccc23)nc(NC2CC2)n1 [GW708336X],potency estimated from few doses,NQO1,1540 nM
COc1cccc(-c2nc(-c3ccccc3)[nH]c2-c2ccncc2)c1 [SB-610250],potency estimated from few doses,MAPK14,1050 nM
same,potency estimated from few doses,MAPKAPK2,1480 nM
same,potency estimated from few doses,NQO2,131 nM
same,potency estimated from few doses,PHKG2,2340 nM
same,potency estimated from few doses,PIM2,1940 nM
same,potency estimated from few doses,PIM3; [1],1430 nM
same,potency estimated from few doses,PKN3,1320 nM
same,potency estimated from few doses,RIPK2,204 nM
Nc1nc(-c2nccs2)c(-c2ccnc3ccccc23)s1 [GW693542X],potency estimated from few doses,MDN1,1860 nM
same,potency estimated from few doses,PIK3C3,1430 nM
same,potency estimated from few doses,RIOK2,2090 nM
same,potency estimated from few doses,TGFBR1,1750 nM
Cc1cc(NCC(c2ccccc2)c2ccccc2)nc(NCc2ccc(C(F)(F)F)cc2)n1 [GW497681X],potency estimated from few doses,MTHFD1,2040 nM
same,potency estimated from few doses,TNK1,909 nM
COc1ccc(NC(=O)Nc2ccc(C)c(-c3ccc(C(=O)Nc4ccncc4)cc3)c2)cc1 [GSK1398475A],potency estimated from few doses,PDGFRB,1680 nM
Cc1cc(-c2ccc3c(c2)CC[C@@H](N[C@@H](C)c2ccccc2)C3)cnc1N.Cc1cc(-c2ccc3c(c2)CC[C@@H](N[C@@H](C)c2ccccc2)C3)cnc1N.Cl.Cl [GW412617A],potency estimated from few doses,"PIM3; compound concentrations: 100 nM and 1000 nM (sheet 'Samples'), CATDS: 0.55054057410094004",1020 nM
same,potency estimated from few doses,TESK2,1470 nM
CCn1c(-c2nonc2N)nc2ccccc21 [SB-693162],potency estimated from few doses,PKN2,157 nM
same,potency estimated from few doses,PKN3,1280 nM
same,potency estimated from few doses,PRKCI,2410 nM
same,potency estimated from few doses,ROCK2,1820 nM
CN(C1=C(c2ccccc2)C(=O)NC1=O)c1ccccc1 [SB-334860],potency estimated from few doses,PIK3CD; [1],175 nM
Cl.NC(=O)c1cccc(Nc2nccc(Nc3ccc(Oc4c(Cl)cccc4Cl)c(Cl)c3)n2)c1 [GW659009A],potency estimated from few doses,PIK3CA; CATDS: 0.34504160600825701,183 nM
same,potency estimated from few doses,"PIK3CD; compound concentrations: 100 nM and 1000 nM (sheet 'Samples'), CATDS: 0.90760673272471903",9.83 nM
Cc1cccc(-c2nc(Nc3ccc4c(cnn4C)c3)c3ccccc3n2)n1 [GW876731X],potency estimated from few doses,PIK3CD; [1],158 nM
same,potency estimated from few doses,PRKD1,92.8 nM
same,potency estimated from few doses,PRKD2,26.7 nM
same,potency estimated from few doses,PRKD3,32.8 nM
CN(C)S(=O)(=O)c1cc(-c2ccc3nccc(-c4cccc(S(N)(=O)=O)c4)c3c2)cnc1N [GSK1669921A],potency estimated from few doses,PI4KA,1300 nM
same,potency estimated from few doses,PIK3CA; CATDS: 0.37789009746554098,23 nM
same,potency estimated from few doses,"PIK3CB; compound concentrations: 100 nM and 1000 nM (sheet 'Samples'), CATDS: 0.12770502550951299",777 nM
same,potency estimated from few doses,"PIK3CD; compound concentrations: 100 nM and 1000 nM (sheet 'Samples'), CATDS: 0.59190161407117303",9.62 nM
same,potency estimated from few doses,PIK3CG,466 nM
same,potency estimated from few doses,PRKDC,920 nM
Cn1cc(C2=C(c3cn(C)c4ccc(OCc5ccccc5)cc34)C(=O)NC2=O)c2ccccc21 [RO0317432-000],potency estimated from few doses,PKM,1860 nM
O=C(O)C(F)(F)F.[2H]C([2H])(c1cccc(C(F)(F)F)c1C)n1c(SC)nn2c(=O)cc(N3CCOCC3)nc12 [GSK2363608B],potency estimated from few doses,PIK3CB; [1],8.69 nM
same,potency estimated from few doses,PIK3CD; [1],146 nM
CCn1c(-c2ccoc2)nc2cnccc21 [SB-733887],potency estimated from few doses,PDXK,1740 nM
COC(=O)C(NC(=O)NC1CCN(c2ccnc(Nc3ccc(F)cc3)n2)C1)c1ccccc1 (centres unmarked) [GSK1379712_KCGS],potency estimated from few doses,PI4KB,946 nM
same,potency estimated from few doses,TGFBR2,1400 nM
